Source: PubChem BioAssay (National Center for Advancing Translational Sciences (NCATS))
RORg inh – ROR gamma (mouse) transcription inhibition | 310,000 tested, 5.4% active | Drosophila S2 Gal4-RORgamma UAS-luciferase reporter, 20 h | Potency, µM (top dose mostly 53.6 µM), inactives show at the highest dose activity change, negative = inhibition, hits mostly inhibitors | AID 2551 | P51450; further: nearly all actives have a fitted effect of over 60% in size
Target sequence (P51450 whole entry, looked up, the tested form may be a part): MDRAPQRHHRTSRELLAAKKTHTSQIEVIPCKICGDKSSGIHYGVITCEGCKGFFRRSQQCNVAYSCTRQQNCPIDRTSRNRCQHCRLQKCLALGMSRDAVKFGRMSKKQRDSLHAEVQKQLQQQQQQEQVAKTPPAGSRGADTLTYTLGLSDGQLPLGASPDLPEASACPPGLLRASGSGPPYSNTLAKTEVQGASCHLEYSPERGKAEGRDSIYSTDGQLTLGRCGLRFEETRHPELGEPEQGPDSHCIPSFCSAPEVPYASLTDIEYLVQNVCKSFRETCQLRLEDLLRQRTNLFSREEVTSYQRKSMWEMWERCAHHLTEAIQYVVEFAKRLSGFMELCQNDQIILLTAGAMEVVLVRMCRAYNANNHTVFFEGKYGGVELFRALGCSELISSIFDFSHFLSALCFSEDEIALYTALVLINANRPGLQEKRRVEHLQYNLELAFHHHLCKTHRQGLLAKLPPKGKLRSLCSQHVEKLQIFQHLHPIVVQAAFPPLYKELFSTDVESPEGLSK
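Luminescence from a UAS-regulated Photinus luciferase reporter in stably transfected Drosophila Schneider cells is measured; decreased signal marks ROR gamma inhibition. Fusion expression is induced by 700 uM copper sulfate for 20 hr.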
Gal4-VP16 FLuc – counter-screen for ROR gamma inhibitors: Gal4-VP16 reporter | 310,000 tested, 3.5% active | Potency, µM (titrated, usually from 53.6 µM), inactives show at the top dose activity, negative = inhibition, usual class: inhibitors | Drosophila S2 Gal4-VP16 UAS-luciferase, luminescence, 20 h;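 further: Gal4-VP16 expression switched on by copper sulfate through the metallothionein promoter; nearly all actives have a fitted effect of over 50% in size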
Luc counter – Kinase-Glo luciferase inhibition (counter-screen); 200,000 tested, 0.28% active; Q27757; Potency, µM (doses to about 38.3 µM), without a hit: top-dose activity change, negative = inhibition, hits mostly inhibitors; AID 1379; Kinase-Glo luciferase, ATP luminescence, 8 min; further: nearly all actives have a fitted effect of over 60% in size
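Substrate mix (final 50 mM imidazole pH 7.2, 50 mM KCl, 7 mM MgCl2, 10 uM ATP, 0.01% Tween 20, 0.05% BSA) plus pin-tool compound, then Kinase-Glo detection mix; 8 min ambient, luminescence read.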
Active calls of the source: *; ? = inconclusive; / = not tested or not shown; [ ] = another dose, or the depositor's remark. The list is not random: actives were taken first. Their share in the collection is about 6.4%. The call rests on the fitted dose curve; in most records, active means well fitted curve in the direction sought with a large enough effect; inconclusive means small, poorly fitted or top-dose-only effect, or another doubt; inactive means no such curve, though single readings can be large; an effect the other way counts as inactive or inconclusive. On the % scale 0 is the no-effect control and ±100 the full control effect; potency means the concentration at half of the fitted maximal effect.

SMILES	RORg inh	Gal4-VP16 FLuc	Luc counter
CCCn1c(C(CO)Nc2nc(-c3cccc(Br)c3)cs2)nc2ccccc21 (stereo unspecified)	13µM*	?	/
O=C(NNc1cc(N2CCOCC2)nc(N2CCOCC2)n1)c1ccc(Cl)c(Cl)c1	14µM*	?	0%
COC(=O)Cc1ccc(NC(=S)N2CCN(c3ccccn3)CC2)cc1	15%	-4%	/
O=c1ccc(-c2ccc(S(=O)(=O)Nc3cccc(Br)c3)o2)n[nH]1	9%	5%	/
Cc1ccccc1OCCCCCn1ccnc1	11µM*	-6%	-2%
CCOC(=O)Cc1csc(N/N=C\c2cccc(Br)c2)n1	10µM*	?	-2%
CCOc1ccc(C2NC(=O)C(C#N)=C(S)N2c2cccc(C)c2)cc1OC (stereo unspecified)	-34%	-11%	1%
O=C(CN(C(=O)C1CSC(=O)C1)c1cccc(F)c1)NCc1ccc2c(c1)OCO2 (stereo unspecified)	20%	-2%	/
CCOc1cc(-c2nccc3cc(OC)c(OC)cc23)cc(OCC)c1OCC	8.9µM*	5.6µM*	/
CCOc1ccccc1NC(=O)N1CCCC(c2nc(-c3ccc(C)o3)no2)C1 (stereo unspecified)	-4%	-6%	0%
COc1cc(C#N)c(NC(=O)CN2CCN(CCO)CC2)cc1OC	0%	1%	2%
CO[C@@H]1/C=C\CC(=O)N[C@@H](C)C(=O)OC[C@@H](OC)[C@H](C)/C=C\CC(=O)OC[C@H]1C	16%[10 µM]	-2%[10 µM]	/
COc1ccc(OC)c(S(=O)(=O)Nc2ccc(O)c3ccccc23)c1	10µM*	4%[0.365 µM]	5%
Cc1csc(NC(=O)c2cc3c(s2)CCCCC3)n1	2.8µM*	4µM*	?
Cc1ccc(NC(=S)N2CCN(c3ccccn3)CC2)c(C)c1	0%	-13%	-1%
O=C(O)CC/C(=N/NC(=O)CNC(=O)c1ccc2c(c1)OCCO2)c1ccccc1	12%	-6%	/
Cc1c(Cl)cccc1NC(=S)N1CCN(Cc2ccccc2)CC1	10µM*	?	0%
COc1ccc(-n2cc(CNCC3CCOCC3)c(-c3cccc(F)c3)n2)cc1	0%	-10%	-3%
COc1cc(NC(=S)NCc2cccs2)cc(OC)c1	5µM*	11µM*	-6%
COCCn1c(COC)nc2ccccc21	-11%	0%	3%
COc1ccc(-n2c(-c3cccc(OC)c3)nc(=S)c3c2CCCC3)cc1	10µM*	?	-2%
Cc1cccc(OCCNC(=S)NC(=O)c2cncc(Br)c2)c1	5µM*	6.3µM*	/
COc1ccc(C(=O)Nc2ccc(S(=O)(=O)N3CCCCC3)cc2)cc1	?	-13%	0%
c1ccc2sc(N3CCCN(Cc4nc(-c5cnccn5)no4)CC3)nc2c1	20%	-12%	4%
CCc1ccc(CN2CCC(n3nccc3NC(=O)Cc3ccccc3)CC2)o1	-2%	13%	/
SMILES	RORg inh	Gal4-VP16 FLuc	Luc counter
O=C(Nc1ccncc1)Nc1ccccn1	3%	2%	6%
CCc1cc(C(=O)c2ccc(OC)cc2)c(NC(=O)COCC(=O)O)s1	-2%	4%	/
Cc1ccc(NC(=S)NCC(C)CSc2ccc(Cl)cc2)cc1 (stereo unspecified)	2.8µM*	?	1%
CN(C)c1ccc(CNc2ncnc3sccc23)cc1	?	7.1µM*	/
COCCCNc1nc2c(c(=O)n(C)c(=O)n2C)n1Cc1cccc(OC)c1	?	?	-2%
COC(=O)[C@@]1(Cc2ccc(OC)cc2)[C@@H]2C(=CC(=O)[C@H]2CC(=O)C(=O)N2CCCC2)CN1C(=O)c1ccccc1	?	4µM*	-6%
O=C(CCC(=O)N1CCOc2ccccc21)Nc1ccccc1Br	-34%	-29%	/
O=C(NC(=S)Nc1ccc(S(=O)(=O)N2CCCCC2)cc1)c1ccccc1	8.9µM*	?	-4%
CCC(C)(C)NC(=O)C(c1ccc(F)cc1)N(Cc1ccccc1)C(=O)c1cnccn1 (stereo unspecified)	-4%	-13%	2%
COc1ccc(C(=O)NC(=S)N(Cc2ccccc2)Cc2ccccc2)cc1	0.16µM*	0.56µM*	-2%
CCn1c(C)c(C(C)=O)c(N2CCN(c3ccccc3)CC2)nc1=S	-20%	22%	1%
Cc1nnc(SCC(=O)Nc2ccc(N3CCN(S(C)(=O)=O)CC3)cc2)o1	-23%	0%	/
NC(N)=Nc1nc(C2COc3ccccc3O2)cs1 (stereo unspecified)	?	-27%	1%
COc1ccc(NC(=O)CCc2nnc3ccc(N4CCC(C)CC4)nn23)cc1OC	-4%	-7%	/
CCOC(=O)C1=C(COC(=O)/C=C/c2cccc(OC)c2)NC(=O)NC1C (stereo unspecified)	3%	-3%	/
COC(=O)C1=C(C(=O)OC)C2C(C)=CC(C)=CN2C(C(=O)OC)=C1C(=O)OC (stereo unspecified)	-6%	4%	1%
CCOC(=O)c1cnc(-n2nc(C)cc2C)nc1NC1CCCCC1	0.35µM*	1.1µM*	/
CCN1CCN(C(c2cccs2)C(C)NC(=S)Nc2cccc(C)c2C)CC1 (stereo unspecified)	11µM*	-3%	/
Cc1nonc1OCCNCc1c(C(=O)N2CCCCCCC2)nc2ccc(Cl)cn12	46%	-13%	21%
O=S(=O)(NCc1ccccn1)c1ccc(Cl)c(C(F)(F)F)c1	7.1µM*	?	0%
Fc1ccc(-c2nnc3n2CCCCC3)cc1	-3%	0%	-3%
CCCCCCNC(=O)n1cc(F)c(=O)[nH]c1=O	-7%	-10%	0%
Cc1ccc(N(C(=O)Nc2ccccc2)C2=NCC(C)S2)cc1 (stereo unspecified)	-35%	11%	-1%
CC(=O)Nc1ccc(SCC(CC(C)C)N2CCN(CCc3ccccc3)CCC2=O)cc1 (stereo unspecified)	-9%	-25%	/
Cc1ccccc1NC(=S)c1ccc2ccccc2n1	?	6.3µM*	/
SMILES	RORg inh	Gal4-VP16 FLuc	Luc counter
O=C(CCc1ccccc1)NNC(=O)CCc1ccccc1	-6%	-12%	/
CCOCN(C(=O)Cn1cnc2ccccc21)c1c(C)cccc1CC	-27%	2%	1%
CCCCCCC(=O)Nc1ccc(Br)cn1	-14%	18%	/
CNC(=O)CC1C(=O)N(c2ccc(Cl)cc2)C(=S)N1NC(=O)c1cccc(F)c1 (stereo unspecified)	?	-15%	/
COc1cc(-c2nc(-c3ccccn3)no2)cc(OC)c1OC	?	3%	9%
CC(C)OP(=O)(c1ccc(N(C)C)cc1)C(O)c1ccc(N(C)C)cc1 (stereo unspecified)	30%	4%	/
N#C/C(=C(/O)COC(=O)c1ccc(Cl)c(S(=O)(=O)N2CCOCC2)c1)c1nc2ccccc2[nH]1	3.5µM*	7.1µM*	0%
S=C(NCCCN1CCOCC1)NC1CC1	-10%	6%	3%
COc1ccc(C2NN=C(c3c[nH]c4ccccc34)C2O)cc1 (stereo unspecified)	37%	-17%	/
CC(SCc1ccccc1)C(=O)N/N=C/c1ccc2c(c1)OCO2 (stereo unspecified)	?	-7%	2%
O=C(/C=C/c1cccs1)Nc1ccncc1	17%	-4%	-5%
COc1ccc(C(=O)CSc2n[nH]c(C)n2)cc1[N+](=O)[O-]	?	?	0%
COc1cccc(/C=N/NC(=S)NCCc2ccccc2)c1OC	11µM*	?	/
CCC1(O)CC2CN(CCc3c([nH]c4ccccc34)[C@@](C(=O)OC)(c3cc4c(cc3OC)N(C)C3[C@]45CCN4CC=C[C@@](CC)([C@@H](OC(C)=O)[C@]3(O)C(=O)OC)[C@H]45)C2)C1 (stereo partly specified)	/	/	-3%
Cc1ccsc1/C=N/NC(=O)c1ccc2ccccc2c1	3.2µM*	5.6µM*	/
